Data as given in PubChem BioAssay AID1209 (Sanford-Burnham Center for Chemical Genomics, 2008).
Hit rate of the full screen: of about 190,000 compounds, about 810 (0.43%) were called active. This is one part of a sample in which actives are shown more often than they occur. No stated cut-off is given here; in the data, active means inhibition above about 50%; inactive means the rest.

What follows are compounds tested against Mannose-6-phosphate isomerase (Homo sapiens) (UniProt P34949) (assay: inhibitors of human PMI, primary screen, biochemical, fluorescence intensity, coupled assay (AID 1209;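 further: plate controls were DMSO vehicle for no effect and wells lacking substrate for full effect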)). Conditions: purified PMI enzyme, at 20 µM, hits give high values.
Chain of Mannose-6-phosphate isomerase (Homo sapiens) (P34949 whole entry, looked up): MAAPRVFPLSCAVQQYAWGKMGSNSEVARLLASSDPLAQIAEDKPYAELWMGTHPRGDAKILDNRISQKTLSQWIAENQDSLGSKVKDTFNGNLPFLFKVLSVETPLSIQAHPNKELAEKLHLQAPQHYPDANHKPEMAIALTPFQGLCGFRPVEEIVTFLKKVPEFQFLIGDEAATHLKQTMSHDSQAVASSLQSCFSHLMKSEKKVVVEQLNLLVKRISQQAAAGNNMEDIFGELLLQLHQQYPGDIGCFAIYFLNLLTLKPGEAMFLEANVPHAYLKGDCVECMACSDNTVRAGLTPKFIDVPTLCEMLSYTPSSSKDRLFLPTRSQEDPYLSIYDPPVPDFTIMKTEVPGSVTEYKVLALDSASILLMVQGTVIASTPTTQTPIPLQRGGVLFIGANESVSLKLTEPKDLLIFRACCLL

inhibition, active:
COC(=O)c1sc(=S)n(-c2cc(F)ccc2F)c1N 55.8%
O=C(O)c1cccc(C(=O)O)n1 58%
Cc1cc(=O)n2cccc(O)c2n1 71%
CC1=NOC(=O)/C1=C\c1ccc(-c2ccc(Cl)c(C(=O)O)c2)o1 66.6%
Cc1noc(C)c1CSc1nc2cc(S(=O)(=O)N3CCOCC3)ccc2o1 53.1%
Oc1ccc(Cl)cc1C=Nc1ccc2c3c(cccc13)CC2 50.8%
CC1=CC(C)(C)Nc2ccc(OC(=O)CN3C(=O)c4cccc5cccc(c45)C3=O)cc21 53.4%
Oc1ccc2ccccc2c1C=NC1CCCCC1 79.8%
CNc1nc(-c2ccccc2)[n+](-c2ccc(C)cc2)s1 89.5%
COc1cc(OC)c(-c2c3cc(O)c(=O)cc-3oc3cc(O)c(O)cc23)cc1OC 73.9%
CCOC(=O)N1CCN(S(=O)(=O)Cc2ccccc2)CC1 104%
O=S1(=O)Nc2c(ccc3cccnc23)-c2ccccc21 62%
COc1ccc(C(=O)Oc2ccc(C(=S)N3CCOCC3)cc2)cc1 51%
CCOc1ccc(CNc2ccc(N3CCCC3)cc2)cc1 85.9%
NS(=O)(=O)c1ccc(NC(=S)NCc2ccc(Cl)cc2)cc1 58.1%
CCCC[n+]1c(C)sc2ccc(C)cc21 61.6%

inhibition, inactive:
CC(C)C(=O)Nc1cccc(C(=O)N2CCCCC2C)c1 (stereo unspecified) 15.5%
CC1(c2ccccc2)NC(=O)N(CC(=O)Nc2cc(S(=O)(=O)N3CCOCC3)ccc2Cl)C1=O (stereo unspecified) 1.7%
COc1cc(OC)c(Cl)cc1N 9.7%
C=CCOC(=O)C1=C[C@H](c2ccc(Br)cc2)[C@@H](CCCO)[C@H](OCC)O1 17.5%
O=C(Cc1csc(NC(=O)c2ccc(F)cc2)n1)NO 0.3%
Cc1ccc(-c2nn(CC(=O)NCc3ccccn3)c(=O)c3ccccc23)cc1S(=O)(=O)N(C)C -28.3%
O=C(CCc1ccccc1)NC(=S)NCc1ccco1 7.5%
CCCCCc1nc2sc3c(c2c(=O)n1N)CCC3 -5.8%
Cc1c(Cc2ccccc2)c(=O)oc2c(CN(C)C)c(O)c(Cl)cc12 1.2%
CCC(=O)N1c2ccccc2NC2=C(C(=O)CC(C)(C)C2)C1c1cccnc1 (stereo unspecified) 7.2%
O=c1[nH]c2cc3c(cc2cc1C(c1nnnn1CC1CCCO1)N1CCCC1)OCO3 (stereo unspecified) -6.3%
COc1ccc(C2=CC(c3ccc(OC)c(OC)c3)NC(=S)N2)cc1 (stereo unspecified) 3.4%
O=c1c(Cc2ccc(F)cc2)c(O)ccn1CCCn1ccnc1 3%
COc1ccc(Nc2nc(N)nc(CSC(=S)N3CCOCC3)n2)cc1 -8.7%
COc1ccc(-c2nnn(CC#N)n2)cc1OC -3.6%
CCN(CC)CCOC(=O)c1c(C)oc2ccc(OC)cc12 -3.8%
O=S(=O)(Nc1ccc(N2CCCCC2)cc1)c1ccccc1 17%
CC(C)CCOc1ccc(C(=O)O)cc1 7.9%
CCN(CCNC(=O)C1CCN(S(=O)(=O)c2cccc3cccnc23)CC1)c1ccccc1 8.4%
CCN1C(=O)N(C)C2(c3ccccc3)N(C)C(=O)N(C)C12c1ccccc1 (stereo unspecified) 13.6%
CN(Cc1nc2ccccc2c(=O)[nH]1)CC(O)COCc1ccco1 (stereo unspecified) 11.4%
O=S(=O)(c1ccc(NC(=S)NCc2ccco2)cc1)N1CCCC1 8.9%
OCC(CO)(CO)N=Cc1c(O)ccc2ccccc12 37.3%
Fc1ccc(F)c(C2=NNC(=Nc3ccccc3F)SC2)c1 22.5%
O=C(Nc1ccc(N=Nc2ccccc2)cc1)c1ccccc1Cl 2.6%
COc1ccc(OC)c(NC(=O)C2C(C(=O)O)C3(Cl)C(Cl)=C(Cl)C2(Cl)C3(Cl)Cl)c1 (stereo unspecified) 18.2%
O=C(NC1CC1)C1CCN(c2ncnc3c2sc2cccc(F)c23)CC1 7.9%
COc1ccc2c(C#N)c3ccccn3c2c1 39.7%
CCOC(=O)c1ccc(NC(=O)CCC2COc3ccccc3O2)cc1 (stereo unspecified) 14.5%
CCN(CCC(=O)Nc1cc(OC)cc(OC)c1)Cc1ccccc1 6.5%
NS(=O)(=O)c1ccc(CCNC(=O)CSc2ncnc3ccccc23)cc1 7.5%
CCCCNC(=O)c1sc(=S)n2c1[nH]c(=O)c1ccccc12 16.1%
C=CCn1c(SCC(=O)c2cccs2)nnc1-c1cccc(OC)c1 11.5%
Cc1nc2cc3c(cc2c(C)c1C(=O)OC(C)C)OCO3 -5.2%
Nc1ccc(-c2ccc(N)c([N+](=O)[O-])c2)cc1[N+](=O)[O-] -6.5%
CCOC(=O)c1c(-c2cccs2)csc1NC(C)=O 7.1%
COc1ccc(NC(=O)C(c2ccccc2)N(C)C(=O)CNC(C)=O)cc1 (stereo unspecified) -1.1%
CN(C)c1ncccc1-c1nc2ccccc2s1 -2.6%
Oc1ccc(-c2csc(Nc3ncccn3)n2)cc1 -4.9%
NS(=O)(=O)c1ccc(CCNC(=O)C2CCC(CNS(=O)(=O)c3ccc(Br)s3)CC2)cc1 (stereo unspecified) 4.5%
COc1ccc(NC(=S)Nc2cccc(S(=O)(=O)N3CCCCC3)c2)cc1 1.3%
Cc1ccc(C(=O)NCc2ccccc2)c(F)c1F 5.5%
Cn1cccc1CC(=O)N/N=C/c1cccc2ccccc12 4.2%
CCCCNC(=O)CCC(=O)NNc1nc2ccccc2c2nc(C)nn12 6.3%
O=C(CCC1CCCCC1)NCCN1C2=NC[C@H](Cc3ccc(O)cc3)N2C[C@H]1Cc1ccc(O)cc1 5%
Cc1ccc(C(=O)Nc2ccc(Cl)cc2C)c(Cl)c1 -5.9%
O=C(CCc1ccc(S(=O)(=O)N2CCOCC2)cc1)N/N=C/c1cccc(O)c1 11.1%
O=C(CN1C(=O)NC2(CCc3ccccc3C2)C1=O)Nc1ccc(Cl)cc1F (stereo unspecified) 8.5%
Cc1nc2sc(C(c3cccc(F)c3)N3CC(C)OC(C)C3)c(O)n2n1 (stereo unspecified) -12.7%
CCOC(=O)c1sc(NC(=O)c2ccncc2)c(C#N)c1C 49.3%
COc1ccc(OCCCNCCc2ccccc2)cc1 -2.5%
O=[N+]([O-])c1cc([N+](=O)[O-])c2c(=Nc3ccccc3)n(-c3ccccc3)n(O)c2c1 10.6%
O=C1CCCN2N=C(SCC(=O)Nc3nccs3)SC2=N1 -3.6%
O=C(CSc1nnc(-c2ccccc2F)o1)OCc1ccccc1 -0.7%
CCc1ccc(NC(=S)Nc2cccc3cnccc23)cc1 40.2%
COc1ccc(CC2(C)OC(c3ccc(Cl)cc3)=NN2C(C)=O)cc1 (stereo unspecified) 19%
CN(C)S(=O)(=O)c1cccc(-c2cn3ccccc3n2)c1 -3.5%
CCN(C(=O)c1cn(CC)c(=O)c2cc(OC)c(OC)cc12)c1ccccc1C 5.3%
Cc1cc(OCC(O)CN)ccc1Cl (stereo unspecified) -8.6%
Cc1ccc(NC(=O)NC(=O)CN2C(=O)NC3(CCCCCCC3)C2=O)c(C)c1 9.5%
O=c1cc(O)c2sc(Nc3ccc(F)c(Cl)c3)nc2[nH]1 41.4%
CCCn1nc(C(=O)NC2CCCc3ccccc32)c2ccccc2c1=O (stereo unspecified) 6.9%
O=C(NCCc1c[nH]c2ccccc12)c1cccc(S(=O)(=O)Nc2ccccc2Cl)c1 20.2%
COc1ccc(/C=N/Nc2cc(C)nc(N)n2)cc1 12.1%
O=c1oc2cc(OCc3ccc(C(F)(F)F)cc3)ccc2cc1-c1ccccn1 -7%
CCc1cc(C(=O)Cc2cnn(-c3ccccc3)c2)c(O)cc1O 11.4%
CCOC(=O)C1=C(N)Oc2cc(C)n(C)c(=O)c2C1c1ccncc1 (stereo unspecified) 10%
COc1ccc(-c2cc(=O)c3cc(OC)ccc3o2)cc1 -5%
CSC1=N/C(=C\c2cccc(F)c2)C(=O)S1 -4.9%
O=C(CN1C(=O)c2ccccc2C1=O)Nc1cccc(S(=O)(=O)Nc2ccccc2Cl)c1 12.3%
CCc1nnc(NC(=O)CSc2nnc(CNc3ccc(Cl)cc3)o2)s1 9.1%
CN1C(=O)SC(Nc2ccc(F)cc2)C1=O (stereo unspecified) 3.1%
O=C(c1cnc2sccn2c1=O)N(Cc1ccccc1)c1ccccn1 14.3%
COc1ccc(S(=O)(=O)N2CCOCC2)cc1OC -10.5%
Cc1oc2c(c1C(=O)O)C(=O)c1ccccc1C2=O -55.2%
Nc1nc(NC(=O)/C=C\C(=O)O)nn1-c1ccccc1 -12.4%
COc1ccc(CC(=O)O)cc1O 2.3%
NC(=S)N/N=C\c1c2ccccc2cc2ccccc12 -64.6%
CCN(CC)S(=O)(=O)c1ccc(N2CCOCC2)c(NC(=O)c2cc(-c3ccccn3)nc3ccccc23)c1 15.6%
NC(N)=N/N=C/c1ccc(Br)cc1 -2.5%
